Each structure is given as a SMILES string. Results filed as inconclusive are left out. Where a call stands in place of a potency, no number is given. Calls of active or inactive are those of the source. Calls follow the shape of the dose curve; as a rule, active = well fitted inhibition curve with a large enough effect; inconclusive = small, poorly fitted or top-dose-only effect; inactive = flat fitted curve, though single readings scatter.

The nature of the test: P-glycoprotein substrates identified in KB-8-5-11 adenocarcinoma cell line, qHTS therapeutic library screen (AID 1346987). Also: nearly all actives have a fitted effect of over 65% in size. The note with it: KB-8-5-11 (P-gp overexpressing) viability, CellTiter-Glo, 72 h; series mostly up to 44.5 µM. From the text:
The ATP-binding cassette transporters P-glycoprotein (P-gp) is known to limit brain penetration of many chemotherapy drugs. […] As such, we developed a high-throughput screen (HTS) to identify substrates of P-gp from a series of chemical libraries including the National Center for Advancing Translational Sciences Pharmaceutical Collection NPC, 2,816 compounds), testing a total of 10,804 compounds, most of which have known mechanisms of action. We used the CellTiter-Glo viability assay to test library compounds against the parental KB-3-1 human cervical adenocarcinoma cell line and the colchicine-selected sub-line KB-8-5-11 that over-expresses P-gp. KB-8-5-11 cells were also tested in the presence of a P-gp inhibitor (tariquidar) to assess reversability of transporter-mediated resistance. Of the tested compounds, a total of 90 P-gp substrates were identified including 55 newly identified P-gp substrates. Substrates were confirmed using an orthogonal killing assay against HEK-293 cells transfected with P-gp. As exemplars, we confirmed that […] (cyclin-dependent kinase inhibitor); AT9283, (Janus kinase 2/3 inhibitor); ispinesib (kinesin spindle protein inhibitor); gedatolisib (PKI-587, phosphoinositide 3-kinase/mammalian target of rampamycin inhibitor); GSK-690693 (AKT inhibitor); and KW-2478 (heat shock protein 90 inhibitor) were substrates , and direct ATPase stimulation was assessed. ABCG2 was also found to confer high levels of resistance to AT9283, GSK-690693 and gedatolisib, while ispinesib, AT7519 and KW-2478 were weaker substrates.
The HeLa derivative cell line, KB-3-1, and its colchicine-selected, P-gp-overexpressing subline, KB-8-5-11 were maintained in DMEM with 10% FCS and Pen/Strep with glutamine at 37 degree C in 5% CO2. For KB-8-5-11 cells, colchicine was added to the medium at a concentration of 100 ng/mL. HEK-293 cells transfected with empty vector (pcDNA) or vector containing human ABCB1 (MDR-19) or ABCG2 (R-5) have been described previously (Robey, Lin, Qiu, Chan & Bates, 2011) and were maintained in EMEM supplemented with 10% FCS, Pen/Strep and glutamine with 2 mg/ml G418 to select for the expression of the transporter. Cultures were confirmed to be free of mycoplasma infection using the MycoAlert Mycoplasma Detection Kit (Lonza, Walkersville, MD). For the screen, assay medium was identical to culture medium except for KB-8-5-11 where colchicine was excluded from the medium.
All cell lines were plated into 1536-well plates at 500 cells/well in 5 uL media. Compounds were then pinned in dose-response using a 1536-head pin tool (Kalypsis, San Diego, CA) and plates were incubated at 37 degree C in 5% CO2 for an additional 72 h. CellTiter-Glo reagent (Promega) was dispensed into the wells, incubated for 5 min and luminescence was read on a ViewLux instrument (Perkin-Elmer). Cytotoxic compounds were defined as those that yielded a curve class of -1.1, -1.2, -2.1, -2.2, -2.3, or -2.4, a maximum response of >50% and an AC50 of < 10 uM. Cherry-picked hits from screening analysis were tested with both the KB pair of cell lines, and the pcDNA (empty vector control) and MDR-19 (P-gp overexpressing) pair were tested, in the absence and presence of tariquidar.
(In general: In qHTS, concentration-response curves come from the screen itself.)
Regarding `COCCN1CCC(C(=O)NO)(S(=O)(=O)c2ccc(Oc3ccc(OC(F)(F)F)cc3)cc2)CC1`, the Potency entry is “inactive”. Take `CC1(C)[C@H]2C[C@H](C/C=C\CCCC(=O)O)[C@@H](NC(=O)c3csc4ccc(O)cc34)[C@@H]1C2`: the Potency result was “inactive”. Still for that read-out and setting: the value for `O=C(OCC(O)CO[C@@H]1O[C@H](C(=O)O)[C@@H](O)[C@H](O)[C@H]1O)c1ccccc1` (stereo not given in full) was “inactive”; that for `COC(=O)C1=COC(O[C@@H]2O[C@H](CO)[C@@H](O)[C@H](O)[C@H]2O)/C(=C\COC(=O)/C=C/c2ccccc2)C1CC(=O)OCCc1ccc(O)cc1` (stereo not given in full) was “inactive”. On the same count and under the same terms, in the case of `COc1cc2c(cc1O)C(c1ccc(O)cc1)C(C)C(C)C2` (stereo not given) it was “inactive”. Same read-out and setting: the value for `C=C1CCC2C(C)(C(=O)OC)CCCC2(C)C1CCC1=CCOC1=O` (stereo not given) was “inactive”.

As to `COCC1OC(OC(C)(C)C2CCC3(C)C=C(C4CCC5C4(C)CC(O)C4OC(C(C)(C)O)CCC45C)CCC3O2)C(NC(C)=O)C(O)C1O` (stereo not given), the Potency entry was “inactive”. As for `C[C@@H]1O[C@@H](O[C@H]2[C@@H]3C=CO[C@@H](O[C@@H]4O[C@H](CO)[C@@H](O)[C@H](O)[C@H]4O)[C@@H]3[C@@]3(CO)O[C@@H]23)[C@H](O)[C@H](OC(=O)/C=C/c2ccc(O)c(O)c2)[C@H]1O`, the Potency entry was “inactive”. On to `COc1cc(/C=C/C(=O)O[C@@H]2O[C@H](CO)[C@@H](O)[C@H](O)[C@H]2O)ccc1O`, for which the Potency entry was “inactive”. Same read-out and setting: in the case of `COc1ccc(C(=O)CC(=O)O)c2c1C=CC(C)(C)O2` it was “inactive”; in that of `CCC(C)/C=C(C)/C=C/C(=O)C1CCC(O)C(C)(O)C1=O` (stereo not given), “inactive”; in that of `CC1=C(CC/C(C)=C/C(=O)O)[C@@]2(C)CCCC(C)(C)C2CC1=O` (stereo not given in full), “inactive”.

On to `CC(=O)/C=C/C1C(C)CC(O[C@@H]2O[C@H](CO)[C@@H](O)[C@H](O)[C@H]2O)CC1(C)C` (stereo not given in full), for which the Potency result is “inactive”.

For the molecule `C[C@@H]1C[C@H]2OC(=O)[C@@]3(C)CCC[C@](C)(C23)[C@@]1(O)CCC1=CC(=O)OC1O` (stereo not given in full), the Potency result is “inactive”. Turning to `Cn1cc(Nc2cnccc2C(=O)O)c2cccnc21`, the Potency result was “inactive”. Turning to `C=C(C)[C@H]1CC[C@]2(C(=O)O)CC[C@]3(C)C(CCC4[C@@]5(C)CCC(=O)C(C)(C)C5CC[C@]43C)C12` (stereo not given in full), the Potency result was “inactive”. The same measure, in the same setting: in the case of `C=C(C(=O)O)[C@@H]1CC[C@H](C)[C@@H]2CC(=O)C(C)=C2C1` it was “inactive”.

Regarding `NC(=O)[C@H](Cc1ccccc1)NC(=O)[C@H](CCCN=C(N)N)NC(=O)C12CC3CC(CC(C3)C1)C2`, the outcome is “inactive [at 9.29 µM]”. Regarding `COc1cccc(OC)c1-c1nc(C(=O)N[C@@H](CC(C)C)C(=O)O)cn1-c1ccnc2cc(Cl)ccc12`, the Potency result was “inactive”.

As to `C/C=C1\[C@H](O[C@@H]2O[C@H](CO)[C@@H](O)[C@H](O)[C@H]2O)OC=C(C(=O)O)[C@H]1CC(=O)OCCc1ccc(O)cc1`, the Potency entry is “inactive”. With `O=C(O)Cn1nnc(-c2ccc(CN(CCCCOc3ccc(CN4CCCC4)cc3)CCc3ccccc3)cc2)n1`, the Potency entry is “inactive”. Consider `CC(=O)/C=C/[C@H]1[C@](C)(O)[C@@H](O)[C@H](O)C2C(C)(C)CCC[C@@]21C` (stereo not given in full), for which the Potency result is “inactive”. For the molecule `CC(C)=CCC[C@](C)(O[C@@H]1O[C@H](CO[C@@H]2O[C@@H](CO)[C@H](O)[C@H]2O)[C@@H](O)[C@H](O)[C@H]1O)[C@H]1CC[C@]2(C)[C@@H]1[C@H](O)C[C@@H]1[C@@]3(C)CC[C@H](O[C@@H]4O[C@H](CO)[C@@H](O)[C@H](O)[C@H]4O[C@@H]4O[C@H](CO)[C@@H](O)[C@H](O)[C@H]4O)C(C)(C)[C@@H]3CC[C@]12C`, the Potency entry was “inactive”.

`O=C(N[C@H](Cc1ccccc1)C(=O)O)c1sc2cc(F)ccc2c1Cl`: the Potency result is “inactive”. Take `CS(=O)(=O)c1ccccc1N1CCN(c2nc3c(c(=O)[nH]2)CSCC3)CC1`: the Potency result was “inactive”.

As for `O=C(O)c1ccnc2cc(C(OCC3CCC(F)(F)CC3)c3ccccc3Cl)[nH]c12` (stereo not given), the Potency result was “inactive”. As to `C=C1CCC2C(C)(C)CCC[C@]2(C)[C@H]1CC/C(C)=C/C(=O)O` (stereo not given in full), the Potency entry is “inactive”. With `O=C(O)CCc1cc2ccoc2cc1O[C@@H]1O[C@H](CO)[C@@H](O)[C@H](O)[C@H]1O`, the Potency result is “inactive”. Same read-out and setting: in the case of `C=CCC/C=C/C#CCCCCCCCC[C@H]1C(=O)O[C@H](C)[C@@H]1O` it was “inactive”. Turning to `O=C(/C=C/c1ccc(O)cc1)OC[C@H]1O[C@H](O[C@@]2(CO)O[C@@H](CO)[C@H](O)[C@H]2O)[C@H](O)[C@@H](O)[C@@H]1O`, the Potency result is “inactive”. For the molecule `C/C=C/C=C/C(O)=C1/C(=O)[C@]2(C)C(=O)[C@@](C)(O)[C@H]1[C@H]([C@@]1(C)OC(=O)C(C)=C1O)[C@H]2C(=O)CC/C=C/C`, the Potency result was “inactive”. Take `CC[C@@H]1C(=O)O[C@]23C=C[C@@H]4C(C(=O)OC)=CO[C@H](O[C@@H]12)[C@@H]43`: the Potency entry was “inactive”. For `CC(O)/C=C/C1(O)C(C)C(O)C(O[C@@H]2O[C@H](CO)[C@@H](O)[C@H](O)[C@H]2O)CC1(C)C` (stereo not given in full), the Potency result was “inactive”. The same measure, in the same setting: the value for `C=C1CCC2C(C)(C)CC(O)CC2(C)C1CCC(C)CC(=O)O` (stereo not given) was “inactive”. Regarding `CC1=CCC2C(C)(C)CCCC2(C)C1CC12OC1C(O)C(CO)=CC2O` (stereo not given), the Potency entry was “inactive”. Same read-out and setting: the value for `CC1CCC23COC(=O)C2=CC(O)CC3C1(C)CCc1ccoc1` (stereo not given) was “inactive”. As to `COc1cc(C(C)=O)ccc1O[C@@H]1O[C@H](CO[C@@H]2OC[C@@H](O)[C@H](O)[C@H]2O)[C@@H](O)[C@H](O)[C@H]1O`, the Potency result was “inactive”. Regarding `Cc1oc(S(=O)(=O)N2CCCCC2)cc1NC(=O)Nc1ccccc1`, the Potency result was “inactive”.

As for `Fc1ccccc1-c1nc2ccn(Cc3ccc(-c4ccc(C(F)(F)F)cc4C(F)(F)F)nn3)cc-2n1`, the Potency result is “inactive”. For the molecule `CCc1cc(CC[C@]2(C3CCCC3)CC(O)=C(Cc3nc4nc(C)cc(C)n4n3)C(=O)O2)cc(CC)n1`, the Potency entry was “inactive”.

Values taken from PubChem BioAssay (NCATS).
